About 3,300 (8.5%) of roughly 39,000 compounds were called active. The list comes from a sample in which actives are over-represented; it also holds similar structures and randomly drawn compounds.

The test system of this test is HepG2. As to the kind of experiment: cytotoxicity call (relative viability < 0.9). The settings on record: 10 µM.
On to `COc1ccc(CN(C)C[C@@H]2OCCCC[C@H](C)Oc3ccc(NC(=O)NC4CCCCC4)cc3C(=O)N([C@@H](C)CO)C[C@@H]2C)cc1`, for which the cytotoxicity call is “active”.
Regarding `CN(C)c1ccc2nc3ccc(N(C)C)cc3[s+]c2c1.O.[Cl-]`, the cytotoxicity call was “active”.
For `CO[C@H](CN(C)S(=O)(=O)c1ccc(Cl)cc1)[C@@H](C)CN([C@@H](C)CO)S(=O)(=O)c1cccc(Cl)c1`, the cytotoxicity call is “inactive”.
As for `C[C@H](CO)N1C[C@H](C)[C@@H](CN(C)Cc2ccc(-c3ccccc3)cc2)Oc2ccc(NS(=O)(=O)c3ccc(F)cc3)cc2CC1=O`, the entry is “active”; as for `C[C@@H]1CCCCO[C@H](CN(C)Cc2ccc(C(=O)O)cc2)[C@@H](C)CN([C@@H](C)CO)C(=O)c2cc(NC(=O)Nc3cccc4ccccc34)ccc2O1`, “inactive”; as for `C[C@H]1CN([C@@H](C)CO)C(=O)c2cccc(NS(=O)(=O)c3ccc(F)cc3)c2O[C@@H]1CN(C)S(=O)(=O)c1cccs1`, “inactive”.
As for `C[C@@H]1CN([C@@H](C)CO)C(=O)c2cc(NC(=O)NC3CCCCC3)ccc2O[C@@H]1CN(C)Cc1ccc(Oc2ccccc2)cc1`, the entry is “active”; as for `C[C@@H]1CN([C@@H](C)CO)C(=O)c2cc(NC(=O)Cc3cn(C)c4ccccc34)ccc2O[C@@H]1CN(C)S(C)(=O)=O`, “inactive”; as for `C[C@H]1CN([C@@H](C)CO)C(=O)c2cc(NC(=O)C3CCCCC3)ccc2O[C@H]1CN(C)C(=O)Nc1ccc(C(F)(F)F)cc1`, “inactive”.
For `C[C@H]1CN([C@@H](C)CO)S(=O)(=O)c2ccc(Br)cc2O[C@@H]1CN(C)C(=O)Nc1ccc2c(c1)OCO2`, the cytotoxicity call is “inactive”.
With `O=C(NC(=O)N1CCOCC1)c1ccc(S(=O)(=O)N2CCOCC2)cc1`, the cytotoxicity call is “inactive”.
For `CCC(=O)N[C@H]1CC[C@@H](CC(=O)OC)O[C@H]1CO`, the cytotoxicity call was “inactive”.
For the compound `CO[C@H]1CN(C)C(=O)c2ccc(NC(=O)c3ccc(F)cc3)cc2OC[C@H](C)N(C(=O)CN(C)C)C[C@@H]1C`, the cytotoxicity call is “inactive”.
With `N=C(N)SCCN1C(=O)c2ccccc2C1=O`, the cytotoxicity call was “inactive”.
In the case of `O=C(C=Cc1ccccc1)c1ccc(O)cc1O`, the cytotoxicity call was “inactive”.
In the case of `Cn1cnc(S(=O)(=O)N[C@H]2CC[C@H](CC(=O)NCC3CC3)O[C@@H]2CO)c1`, the cytotoxicity call was “inactive”.
For the compound `O=c1cc(-c2ccccc2)ss1`, the cytotoxicity call was “inactive”.
As for `C[C@@H]1CN([C@H](C)CO)C(=O)CCCn2nncc2CO[C@H]1CN(C)C(=O)Nc1ccc(C(C)(C)C)cc1`, the entry is “inactive”.
On to `C[C@@H]1CN([C@@H](C)CO)C(=O)c2cccc(NS(=O)(=O)c3cccs3)c2O[C@H]1CN(C)Cc1ccc(-c2ccccc2)cc1`, for which the cytotoxicity call is “inactive”.
For `CC(C)CC(=O)N1CCN(S(C)(=O)=O)CC1`, the cytotoxicity call was “inactive”.
As for `CN1C(=O)c2cc(NS(=O)(=O)c3cccc(F)c3)ccc2OC[C@H]2O[C@@H](CC(=O)NCCN3CCCCC3)CC[C@H]21`, the entry is “inactive”.
In the case of `Cc1ccc(S(=O)(=O)Nc2ccc3c(c2)C(=O)N([C@@H](C)CO)C[C@@H](C)[C@@H](CN(C)Cc2ccc(Cl)c(Cl)c2)OCCCC[C@@H](C)O3)cc1` it was “active”.
In the case of `COCCOC(=O)N1C(=O)[C@@]2(c3cc(C#CC4(O)CCCCCC4)ccc31)[C@H](C(=O)N1CCCCCCC1)[C@H]1C(=O)O[C@H](c3ccccc3)[C@H](c3ccccc3)N1[C@@H]2c1ccc(OCCO)cc1`, the cytotoxicity call was “active”.
Consider `C[C@H](CO)N1C[C@H](C)[C@@H](CN(C)Cc2ccc(C(=O)O)cc2)Oc2c(NC(=O)Nc3ccc(C(F)(F)F)cc3)cccc2C1=O`, for which the cytotoxicity call is “inactive”.
In the case of `COCCNC(=O)C[C@H]1CC[C@@H](NS(=O)(=O)c2ccc(C)cc2)[C@H](CO)O1`, the cytotoxicity call was “inactive”.
On to `Cc1noc(C)c1NC(=O)Nc1ccc2c(c1)CC(=O)N([C@@H](C)CO)C[C@H](C)[C@@H](CN(C)C(=O)Nc1cccc3ccccc13)O2`, for which the cytotoxicity call is “inactive”.
As to `C[C@H](CO)N1C[C@H](C)[C@@H](CN(C)C(=O)c2ccccc2)OCCCC[C@H](C)Oc2ccc(NC(=O)CCC(F)(F)F)cc2C1=O`, the cytotoxicity call was “inactive”.
Turning to `C[C@H](CO)N1C[C@H](C)[C@@H](CN(C)C(=O)Nc2ccc(F)cc2)Oc2ccc(NC(=O)Nc3ccc(C(F)(F)F)cc3)cc2C1=O`, the cytotoxicity call was “inactive”.
As to `C[C@H](CO)N1C[C@H](C)[C@H](CN(C)Cc2ccc(Cl)c(Cl)c2)Oc2ccc(NC(=O)C3CCCCC3)cc2CC1=O`, the cytotoxicity call is “inactive”.
For the compound `CCS(=O)(=O)NCC[C@H]1CC[C@@H](NS(=O)(=O)c2ccccc2C)[C@H](CO)O1`, the cytotoxicity call was “inactive”.
Consider `C[C@H](CO)N1C[C@H](C)[C@@H](CN(C)Cc2ccc(Cl)c(Cl)c2)Oc2ccc(NC(=O)Cn3cnnn3)cc2CC1=O`, for which the cytotoxicity call was “inactive”.
In the case of `C[C@H](CO)N1C[C@H](C)[C@H](CN(C)Cc2ccccc2)OCc2ccccc2-c2c(n(C)c3ccccc23)C1=O`, the cytotoxicity call is “inactive”.
As for `O=C(CCCCCNC(=O)OC[C@H]1C(=O)O[C@@H](Cc2ccccc2)[C@H]2[C@H]3C(=CC(=O)[C@@H]3C3CC3)CN21)NO`, the cytotoxicity call is “inactive”.
As for `C[C@H](CO)N1C[C@H](C)[C@H](CN(C)S(=O)(=O)c2cn(C)cn2)OCCCC[C@H](C)Oc2ccc(NS(=O)(=O)c3ccccc3)cc2C1=O`, the cytotoxicity call was “inactive”.
As to `CO[C@H](CN(C)S(=O)(=O)c1cccc(Cl)c1)[C@@H](C)CN([C@@H](C)CO)S(=O)(=O)c1ccc(Cl)cc1`, the cytotoxicity call is “inactive”.
Regarding `CCCCC1C(=O)N(c2ccccc2)N(c2ccc(O)cc2)C1=O` (stereo not given), the cytotoxicity call was “active”.
As for `COc1ccc2c3c([nH]c2c1)[C@H](CO)N(C[C@]13CCN(CC1)C(=O)Nc1ccccc1)C(=O)Nc1ccc(cc1)F`, the cytotoxicity call was “active”.
Consider `O=C(C[C@@H]1CC[C@@H]2[C@H](COC[C@@H](O)CN2S(=O)(=O)c2ccc(Cl)cc2)O1)N[C@@H]1CCN(Cc2ccccc2)C1`, for which the cytotoxicity call is “inactive”.
In the case of `NCc1ccc(-c2nc3ccccc3o2)cc1` it was “inactive”.
For the compound `C[C@@H]1CCCCO[C@@H](CN(C)C(=O)c2ccccc2)[C@H](C)CN([C@H](C)CO)C(=O)c2cc(NS(=O)(=O)c3ccc(Cl)cc3)ccc2O1`, the cytotoxicity call is “inactive”.
`CC(C)C[C@H](N)C(=O)N[C@@H](C)C(=O)O`: the cytotoxicity call was “active”.
On to `O=C(/C=C/c1ccc(O)c(O)c1)O[C@@H]1C[C@](O)(C(=O)O)C[C@@H](OC(=O)/C=C/c2ccc(O)c(O)c2)[C@H]1O`, for which the cytotoxicity call is “inactive”.
For the compound `Cn1nnc(NCc2ccccc2)n1`, the cytotoxicity call is “inactive”.
With `Cc1cccc(S(=O)(=O)N2C[C@@H](O)COC[C@H]3O[C@H](CC(=O)NCc4ccc(Cl)c(Cl)c4)CC[C@@H]32)c1`, the cytotoxicity call is “inactive”.
On to `NC(Cc1cc(I)c(Oc2ccc(O)c(I)c2)c(I)c1)C(=O)[O-].[Na+]` [LIOTHYRONINE (L- isomer) SODIUM ], for which the cytotoxicity call was “active”.
Consider `CSc1ccc(-c2nnn(CC(N)=O)n2)cc1`, for which the cytotoxicity call is “inactive”.
As for `O=C(O)c1cc2cc(F)ccc2s1`, the cytotoxicity call was “inactive”.
As for `COc1ccc(NC(=O)Nc2ccc3c(c2)CC(=O)N([C@H](C)CO)C[C@H](C)[C@@H](CN(C)Cc2ccc(Cl)c(Cl)c2)O3)cc1`, the entry is “inactive”; as for `COc1ccc(S(=O)(=O)N(C)C[C@H]2OCCCC[C@H](C)Oc3ccc(NC(=O)Nc4cccc5ccccc45)cc3C(=O)N([C@@H](C)CO)C[C@H]2C)cc1`, “inactive”.
As for `COc1c(C)cc(-c2cc3c(c(CCc4ccccc4)n2)[Si](C(C)C)(C(C)C)O[C@H]3c2ccccc2)cc1C`, the entry is “inactive”; as for `C[C@@H]1CCCCO[C@@H](CN(C)CC2CCCCC2)[C@H](C)CN([C@H](C)CO)C(=O)c2cc(NC(=O)Nc3ccccc3)ccc2O1`, “active”; as for `Nc1ncnc2c1ncn2[C@@H]1O[C@H](C[C@@H](N)CC[C@H](N)C(=O)O)[C@@H](O)[C@H]1O`, “inactive”.
Regarding `C=CCOC(=O)[C@@H]1[C@H]2C(=O)O[C@H](c3ccccc3)[C@H](c3ccccc3)N2[C@H](c2ccc(OCCOC(=O)NCCCCCC(=O)NO)cc2)[C@]12C(=O)Nc1ccc(I)cc12`, the cytotoxicity call is “inactive”.
On to `COc1ccccc1C(=O)Nc1ccc2c(c1)C(=O)N(C)[C@H]1CC[C@H](CC(=O)NCc3ccc(Cl)c(Cl)c3)O[C@H]1CO2`, for which the cytotoxicity call was “active”.
With `C[C@H](CO)N1C[C@H](C)[C@H](CN(C)Cc2ccc(Oc3ccccc3)cc2)Oc2ccc(NC(=O)Cc3ccccc3)cc2C1=O`, the cytotoxicity call was “inactive”.
As for `COc1ccc(OC)c(S(=O)(=O)N2[C@@H]3CC[C@@H](C3)[C@H]2c2nc3cccc(OCc4ccc(F)cc4)c3[nH]2)c1`, the entry is “inactive”; as for `C[C@@H]1CN([C@@H](C)CO)C(=O)c2cc(NC(=O)Nc3ccc(C(F)(F)F)cc3)ccc2O[C@@H]1CN(C)Cc1ccccc1`, “active”.
As for `COc1ccc(NC(=O)N(C)C[C@H]2OCCCC[C@H](C)Oc3ccc(NC(=O)Nc4cccc5ccccc45)cc3C(=O)N([C@@H](C)CO)C[C@H]2C)cc1`, the cytotoxicity call is “inactive”.
For `Cn1c(=O)c2c(nc(N3CCNCC3)n2CC(=O)c2ccc(Cl)cc2)n(C)c1=O`, the cytotoxicity call is “inactive”.
In the case of `C[C@@H]1CCCCO[C@H](CN(C)C(=O)CCCN(C)C)[C@@H](C)CN([C@@H](C)CO)C(=O)c2cc(NC(=O)Nc3ccc(F)cc3)ccc2O1` it was “inactive”.
On to `C[C@H](CO)N1C[C@H](C)[C@H](CN(C)C(=O)Nc2ccc(F)cc2)OCCCC[C@H](C)Oc2ccc(NS(=O)(=O)c3ccc(Cl)cc3)cc2C1=O`, for which the cytotoxicity call is “active”.
For the compound `C[C@@H]1CN([C@H](C)CO)C(=O)Cc2cc(NC(=O)Cn3cnnn3)ccc2O[C@H]1CN(C)CC1CC1`, the cytotoxicity call is “inactive”.
As for `C[C@H](CO)N1C[C@H](C)[C@H](CN(C)S(=O)(=O)c2cccs2)OCCCC[C@H](C)Oc2ccc(NC(=O)CCC(F)(F)F)cc2C1=O`, the cytotoxicity call is “inactive”.
`C[C@H]1CN([C@@H](C)CO)C(=O)c2cccc(NC(=O)C3CCOCC3)c2O[C@@H]1CN(C)S(=O)(=O)c1ccc(F)cc1`: the cytotoxicity call is “inactive”.
In the case of `COCC(=O)Nc1ccc2c(c1)C(=O)N(C)C[C@H](OC)[C@H](C)CN(C(=O)Cc1cccnc1)[C@H](C)CO2`, the cytotoxicity call is “inactive”.
As for `C[C@H]1CN([C@@H](C)CO)C(=O)Cc2cc(NC(=O)Nc3ccc(C(F)(F)F)cc3)ccc2O[C@@H]1CN(C)Cc1ccc2c(c1)OCO2`, the entry is “inactive”.
Consider `CC(C)NC(=O)N(C)C[C@H]1OCCCC[C@@H](C)Oc2ccc(NC(=O)Nc3cccc4ccccc34)cc2C(=O)N([C@H](C)CO)C[C@@H]1C`, for which the cytotoxicity call is “inactive”.
In the case of `COc1ccc(NC(=O)Nc2ccc3c(c2)C(=O)N([C@@H](C)CO)C[C@@H](C)[C@H](CN(C)CC2CCCCC2)O3)cc1` it was “inactive”.
In the case of `COc1ccc2c3c([nH]c2c1)[C@H](CO)N(C[C@]13CCN(CC1)C(=O)CN(C)C)S(=O)(=O)C`, the cytotoxicity call was “inactive”.
With `C[C@@H]1CCCCO[C@H](CN(C)S(=O)(=O)c2cccs2)[C@@H](C)CN([C@@H](C)CO)C(=O)c2cc(NC(=O)NC3CCCCC3)ccc2O1`, the cytotoxicity call was “inactive”.
